From the supplement of paper PMC11732987, “Enantioselective OTUD7B fragment discovery through chemoproteomics screening and high-throughput optimisation” (Communications Chemistry, 2025)

Key:
Test in all cases: log2 ratio of Biotin-Ahx-Ub-VS probe labelling (fragment/DMSO); higher = less target engagement (more negative = stronger competition), active = hit call of the paper (q ≤ 0.05, log2 ratio ≤ -1)
Settings in all cases: compound concentration: 200 uM; treatment time: 3 h
ALG13 = target: T1, ALG13 (UniProt Q9NP73)
T1 sequence (whole entry): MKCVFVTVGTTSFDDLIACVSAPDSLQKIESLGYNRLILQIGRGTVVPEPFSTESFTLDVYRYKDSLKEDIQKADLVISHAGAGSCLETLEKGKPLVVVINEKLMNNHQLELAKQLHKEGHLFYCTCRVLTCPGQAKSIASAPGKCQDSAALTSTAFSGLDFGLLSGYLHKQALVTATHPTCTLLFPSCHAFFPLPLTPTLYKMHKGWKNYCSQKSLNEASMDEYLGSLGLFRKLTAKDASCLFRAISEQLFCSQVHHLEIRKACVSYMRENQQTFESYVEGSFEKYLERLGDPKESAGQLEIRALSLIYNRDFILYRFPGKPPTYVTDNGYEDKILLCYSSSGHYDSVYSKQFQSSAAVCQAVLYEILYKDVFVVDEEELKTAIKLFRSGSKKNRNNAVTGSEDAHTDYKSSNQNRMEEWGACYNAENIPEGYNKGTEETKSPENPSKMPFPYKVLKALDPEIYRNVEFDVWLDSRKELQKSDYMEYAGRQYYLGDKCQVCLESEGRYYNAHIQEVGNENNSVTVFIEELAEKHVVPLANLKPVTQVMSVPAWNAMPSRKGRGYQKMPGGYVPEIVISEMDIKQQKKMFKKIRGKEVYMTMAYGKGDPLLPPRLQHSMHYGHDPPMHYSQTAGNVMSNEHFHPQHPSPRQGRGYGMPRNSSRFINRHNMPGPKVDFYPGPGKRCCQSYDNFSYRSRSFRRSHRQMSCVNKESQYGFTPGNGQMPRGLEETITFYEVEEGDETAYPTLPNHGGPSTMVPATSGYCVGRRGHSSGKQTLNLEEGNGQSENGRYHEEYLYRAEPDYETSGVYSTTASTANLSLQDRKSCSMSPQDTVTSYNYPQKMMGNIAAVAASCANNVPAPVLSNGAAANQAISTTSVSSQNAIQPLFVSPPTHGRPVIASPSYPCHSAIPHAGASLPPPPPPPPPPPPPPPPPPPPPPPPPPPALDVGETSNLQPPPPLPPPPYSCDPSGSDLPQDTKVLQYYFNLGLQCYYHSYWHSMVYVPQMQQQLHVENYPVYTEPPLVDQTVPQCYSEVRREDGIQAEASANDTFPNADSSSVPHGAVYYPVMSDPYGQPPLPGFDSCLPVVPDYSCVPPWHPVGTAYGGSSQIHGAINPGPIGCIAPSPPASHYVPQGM
Method in brief: (§1)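 HEK293T lysate (495 µg per sample, in Tris/CHAPS/IGEPAL buffer with protease inhibitors) was exposed in triplicate for 3 h to fragment at 200 µM or to vehicle, then to Biotin-Ahx-Ub-VS at 0.5 µM final for 1 h. Labelled DUBs were enriched on NeutrAvidin, digested with LysC and trypsin, and analysed by diaPASEF LC-MS/MS. Spectronaut label-free quantities were normalised to the global median, and values are average log2 ratios of fragment over vehicle from an unpaired t-test. Only proteins with ≥2 unique peptides were used.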

ATXN3 = ATXN3 (UniProt P54252)
ATXN3, sequence (P54252 whole entry): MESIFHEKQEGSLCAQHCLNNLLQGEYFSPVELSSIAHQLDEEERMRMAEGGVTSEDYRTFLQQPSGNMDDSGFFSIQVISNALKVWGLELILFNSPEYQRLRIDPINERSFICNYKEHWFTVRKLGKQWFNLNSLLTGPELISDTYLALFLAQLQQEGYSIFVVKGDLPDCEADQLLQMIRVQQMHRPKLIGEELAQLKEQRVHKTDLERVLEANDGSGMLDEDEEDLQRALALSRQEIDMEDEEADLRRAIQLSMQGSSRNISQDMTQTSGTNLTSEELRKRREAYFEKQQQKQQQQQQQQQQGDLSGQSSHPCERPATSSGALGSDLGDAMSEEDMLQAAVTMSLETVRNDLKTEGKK
Method in brief: as §1

BAP1 = target: T2, BAP1 (UniProt Q92560)
T2 sequence (whole entry): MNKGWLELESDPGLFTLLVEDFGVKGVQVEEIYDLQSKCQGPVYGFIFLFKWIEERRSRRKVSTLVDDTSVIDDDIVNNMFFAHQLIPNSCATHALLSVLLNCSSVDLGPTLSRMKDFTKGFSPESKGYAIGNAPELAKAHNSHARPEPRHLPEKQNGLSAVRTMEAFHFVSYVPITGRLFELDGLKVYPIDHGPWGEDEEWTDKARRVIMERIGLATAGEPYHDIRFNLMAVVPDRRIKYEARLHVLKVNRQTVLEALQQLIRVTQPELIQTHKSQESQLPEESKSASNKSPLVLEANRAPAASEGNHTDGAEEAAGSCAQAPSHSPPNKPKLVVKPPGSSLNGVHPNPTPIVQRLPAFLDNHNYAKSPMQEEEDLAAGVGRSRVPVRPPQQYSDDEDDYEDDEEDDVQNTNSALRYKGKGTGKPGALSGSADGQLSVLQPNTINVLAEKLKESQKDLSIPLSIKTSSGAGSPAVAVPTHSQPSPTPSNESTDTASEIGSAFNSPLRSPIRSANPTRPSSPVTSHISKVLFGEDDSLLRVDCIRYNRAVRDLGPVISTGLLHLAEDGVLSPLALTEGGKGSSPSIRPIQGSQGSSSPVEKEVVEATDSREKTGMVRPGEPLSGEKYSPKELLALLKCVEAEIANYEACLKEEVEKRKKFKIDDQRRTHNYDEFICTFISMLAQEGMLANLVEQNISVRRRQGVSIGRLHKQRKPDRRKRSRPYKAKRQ
Method in brief: as §1

EIF3F = EIF3F (UniProt O00303)
EIF3F, sequence (O00303 whole entry): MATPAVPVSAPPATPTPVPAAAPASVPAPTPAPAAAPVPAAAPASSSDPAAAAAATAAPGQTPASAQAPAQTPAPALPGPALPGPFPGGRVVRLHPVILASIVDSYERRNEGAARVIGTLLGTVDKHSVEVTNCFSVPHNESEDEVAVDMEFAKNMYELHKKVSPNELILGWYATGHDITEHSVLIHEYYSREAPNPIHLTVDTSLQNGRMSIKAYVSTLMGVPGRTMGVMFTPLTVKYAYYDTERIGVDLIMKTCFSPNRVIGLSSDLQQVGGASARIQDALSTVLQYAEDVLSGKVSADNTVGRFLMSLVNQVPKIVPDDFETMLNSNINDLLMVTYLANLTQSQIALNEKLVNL
Method in brief: as §1

EIF3H = EIF3H (UniProt O15372)
EIF3H, sequence (O15372 whole entry): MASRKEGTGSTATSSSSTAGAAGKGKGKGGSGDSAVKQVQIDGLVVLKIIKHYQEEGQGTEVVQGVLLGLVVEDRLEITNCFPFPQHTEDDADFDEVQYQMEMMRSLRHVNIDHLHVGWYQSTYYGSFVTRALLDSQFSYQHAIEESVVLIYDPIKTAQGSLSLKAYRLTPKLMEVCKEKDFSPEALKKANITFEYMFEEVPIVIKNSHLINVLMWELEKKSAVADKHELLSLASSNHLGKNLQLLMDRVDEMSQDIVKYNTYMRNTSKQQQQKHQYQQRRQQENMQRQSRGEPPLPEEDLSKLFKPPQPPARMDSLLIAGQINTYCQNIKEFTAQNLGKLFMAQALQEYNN
Method in brief: as §1

FAM105A = target: T3, FAM105A (UniProt Q9NUU6)
T3 sequence (whole entry): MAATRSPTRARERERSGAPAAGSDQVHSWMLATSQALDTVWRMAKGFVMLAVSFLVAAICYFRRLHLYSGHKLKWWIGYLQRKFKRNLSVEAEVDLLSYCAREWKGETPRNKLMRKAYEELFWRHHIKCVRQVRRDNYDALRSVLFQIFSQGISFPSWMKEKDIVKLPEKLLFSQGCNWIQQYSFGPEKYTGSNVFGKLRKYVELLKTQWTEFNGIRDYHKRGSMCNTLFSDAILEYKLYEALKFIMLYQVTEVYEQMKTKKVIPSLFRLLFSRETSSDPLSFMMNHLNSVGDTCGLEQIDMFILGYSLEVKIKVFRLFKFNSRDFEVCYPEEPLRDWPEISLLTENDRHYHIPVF
Method in brief: as §1

OTUB1 = OTUB1 (UniProt Q96FW1)
OTUB1, sequence (Q96FW1 whole entry): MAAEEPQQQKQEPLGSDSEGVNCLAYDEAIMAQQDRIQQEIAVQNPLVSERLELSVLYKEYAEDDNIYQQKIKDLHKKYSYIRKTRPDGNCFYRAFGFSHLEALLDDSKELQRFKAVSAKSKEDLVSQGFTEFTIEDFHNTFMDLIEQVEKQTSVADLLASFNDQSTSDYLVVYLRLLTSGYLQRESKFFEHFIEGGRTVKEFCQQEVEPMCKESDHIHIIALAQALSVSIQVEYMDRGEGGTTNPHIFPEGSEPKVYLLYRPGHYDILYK
Method in brief: as §1

OTUD4 = target: T4, OTUD4 (UniProt Q01804)
T4 sequence (whole entry): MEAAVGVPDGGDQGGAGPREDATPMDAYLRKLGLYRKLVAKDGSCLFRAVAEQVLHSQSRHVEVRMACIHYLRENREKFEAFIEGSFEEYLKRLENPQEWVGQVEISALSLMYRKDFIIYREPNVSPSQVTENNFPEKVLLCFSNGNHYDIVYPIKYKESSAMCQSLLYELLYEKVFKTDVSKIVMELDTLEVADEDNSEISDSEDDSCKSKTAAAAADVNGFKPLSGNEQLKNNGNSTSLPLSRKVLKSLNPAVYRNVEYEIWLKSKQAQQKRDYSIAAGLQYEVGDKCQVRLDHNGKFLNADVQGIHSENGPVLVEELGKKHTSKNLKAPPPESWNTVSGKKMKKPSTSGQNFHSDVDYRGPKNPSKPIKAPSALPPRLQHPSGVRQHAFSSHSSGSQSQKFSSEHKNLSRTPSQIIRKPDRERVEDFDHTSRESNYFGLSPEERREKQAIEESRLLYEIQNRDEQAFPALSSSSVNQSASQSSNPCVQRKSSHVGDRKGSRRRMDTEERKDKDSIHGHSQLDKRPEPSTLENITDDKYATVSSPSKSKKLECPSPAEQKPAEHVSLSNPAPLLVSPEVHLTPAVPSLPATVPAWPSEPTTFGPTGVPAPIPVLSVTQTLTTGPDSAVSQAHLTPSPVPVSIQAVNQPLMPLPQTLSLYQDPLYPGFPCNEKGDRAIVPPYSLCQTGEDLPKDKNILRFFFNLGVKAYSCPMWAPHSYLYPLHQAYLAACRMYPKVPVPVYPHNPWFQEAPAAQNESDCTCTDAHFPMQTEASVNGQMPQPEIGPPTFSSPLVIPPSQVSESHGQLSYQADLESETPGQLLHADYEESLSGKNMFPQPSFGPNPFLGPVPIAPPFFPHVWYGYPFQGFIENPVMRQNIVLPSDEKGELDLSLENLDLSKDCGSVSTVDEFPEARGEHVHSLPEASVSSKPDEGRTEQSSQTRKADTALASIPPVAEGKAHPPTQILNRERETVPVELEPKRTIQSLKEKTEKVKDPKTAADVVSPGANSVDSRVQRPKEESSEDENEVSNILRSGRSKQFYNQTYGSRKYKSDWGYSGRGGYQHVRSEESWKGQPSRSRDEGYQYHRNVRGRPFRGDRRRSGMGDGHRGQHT
Method in brief: as §1

OTUD5 = target: T5, OTUD5 (UniProt Q96G74)
T5 sequence (whole entry): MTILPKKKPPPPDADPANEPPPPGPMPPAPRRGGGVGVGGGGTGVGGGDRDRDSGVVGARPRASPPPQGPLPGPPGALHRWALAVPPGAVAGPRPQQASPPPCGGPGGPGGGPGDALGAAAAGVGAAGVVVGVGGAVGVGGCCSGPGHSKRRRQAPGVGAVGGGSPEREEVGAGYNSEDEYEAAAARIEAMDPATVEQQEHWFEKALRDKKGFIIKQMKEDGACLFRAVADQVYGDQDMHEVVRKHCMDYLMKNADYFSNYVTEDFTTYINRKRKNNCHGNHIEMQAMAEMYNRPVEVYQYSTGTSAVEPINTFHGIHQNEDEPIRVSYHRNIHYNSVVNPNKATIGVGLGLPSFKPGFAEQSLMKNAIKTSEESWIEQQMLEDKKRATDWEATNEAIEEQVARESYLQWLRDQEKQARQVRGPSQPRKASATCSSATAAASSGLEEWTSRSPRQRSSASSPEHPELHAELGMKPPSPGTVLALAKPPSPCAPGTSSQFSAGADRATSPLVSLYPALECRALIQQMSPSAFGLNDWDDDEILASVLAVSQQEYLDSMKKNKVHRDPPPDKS
Method in brief: as §1

Measured: log2 ratio of Biotin-Ahx-Ub-VS probe labelling

Cc1cnc2[nH]cc(CCNC(=O)CCl)c2c1
active: BAP1 -1
inactive: ALG13 -0.0473 | ATXN3 -0.0726 | EIF3F -0.228 | EIF3H 0.13 | FAM105A -0.55 | OTUB1 0.0416 | OTUD4 -0.139 | OTUD5 -0.26
